# Measurements reported in PubChem BioAssay (NCI).
# This is part of a sample that, as a whole, favours compounds with a hit. Of some 83,000 tested, about 20% had one in any assay.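 Values shown are percent growth following 48 h exposure of cells in 96-well plates to a single concentration of compound; below 10 was considered active.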 The source made the active and inactive calls.
# System: SNB-75 CNS
# Assay: NCI-60 one-dose screen, 48 h (100 = growth as untreated, 0 = no growth, -100 = all killed)
# Conditions: 10 µM unless noted
row,Structure (SMILES),growth
1,COc1ccc(/C=C/c2nc(Nc3ccc(S(=O)(=O)Nc4cc(C)on4)cc3)c3ccccc3n2)cc1,74.7% (inactive)
2,NS(=O)(=O)c1ccc(CCN2C(=O)c3cc(Cl)c(Cl)cc3C2=O)cc1,98.3% (inactive)
3,C/C=C(\C)C(=O)NC1=CC[C@@]2(C)C(=CCC3C2CC[C@@]2(C)C3CC[C@@H]2C(C)N(C)C)C1=O (some centres undefined),42.3% (inactive)
4,O=c1c2c(c(=O)n1O)c1c3ccc[nH]c3nc1c1nc3[nH]cccc3c12,87% (inactive)
5,Cc1ccc(C(=O)/C(=C\c2ccc([N+](=O)[O-])cc2)S(=O)Cc2ccc(F)cc2)cc1 (centres undefined),57.1% (inactive)
6,O=C(Nc1ncc(Cc2cc(Cl)ccc2Cl)s1)c1cccs1,72.5% (inactive)
7,O=C(C[n+]1cccc2ccccc21)c1ccc(O)c(O)c1,66% (inactive)
8,OCc1cnccc1NCCCCOc1ccc(Oc2ccccc2)cc1,71.6% (inactive)
9,Oc1cccc(CCc2ccc(Oc3cc(CCc4cccc(O)c4)cc(O)c3O)cc2)c1,72.8% (inactive)
10,CC/C(=C\c1ccc(OC)cc1)C(=O)c1ccc(OC)cc1,77.3% (inactive)
11,CN1C(N2CCN(S(=O)(=O)c3ccccc3)CC2)=NS(=O)(=O)c2ccccc21,53.4% (inactive)
12,O=C1Nc2ccc(F)cc2/C1=C\c1c(-c2ccccc2)nc2ccccn12,61.6% (inactive)
13,O=C(Cn1c(C(=O)c2ccccc2)nc2ccccc21)c1ccc(F)cc1,48.4% (inactive)
14,COc1ccc(C(=O)c2nc3ccccc3n2CC(=O)c2ccc(Cl)cc2)cc1,1.37% (active)
